Reference: paper PMC7862700, “An all-to-all approach to the identification of sequence-specific readers for epigenetic DNA modifications on cytosine”

What was measured:
Test in all cases: DAPPL (digital affinity profiling via proximity ligation, sequencing); 10 mM Tris-HCl pH 7.5, 50 mM NaCl, 1 mM DTT, 4% glycerol, room temperature, 30 min; GST-TFs on glutathione beads, 16-mer random dsDNA library, 0.1% formaldehyde crosslink after washing; high values mean tight binding
Conditions in all cases: protein: recombinant; tags: N-terminal GST; dsDNA, one strand shown
[1] = target: T1, ERF (Homo sapiens, UniProt P50548 1-548)
T1 sequence: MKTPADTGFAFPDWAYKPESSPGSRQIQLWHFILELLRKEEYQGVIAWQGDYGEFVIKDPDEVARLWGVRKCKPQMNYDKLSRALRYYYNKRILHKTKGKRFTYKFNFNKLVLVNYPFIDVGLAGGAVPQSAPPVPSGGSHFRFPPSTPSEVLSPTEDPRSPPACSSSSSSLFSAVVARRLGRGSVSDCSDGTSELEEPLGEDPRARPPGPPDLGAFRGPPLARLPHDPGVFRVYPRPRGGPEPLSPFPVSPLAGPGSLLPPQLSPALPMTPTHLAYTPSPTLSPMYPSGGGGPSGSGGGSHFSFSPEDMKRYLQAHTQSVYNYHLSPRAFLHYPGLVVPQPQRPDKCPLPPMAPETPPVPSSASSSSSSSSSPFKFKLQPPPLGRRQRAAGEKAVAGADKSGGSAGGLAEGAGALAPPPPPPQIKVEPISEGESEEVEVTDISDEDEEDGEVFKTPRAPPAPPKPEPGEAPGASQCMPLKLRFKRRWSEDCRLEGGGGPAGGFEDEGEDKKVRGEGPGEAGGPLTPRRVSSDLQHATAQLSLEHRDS
Method in brief: (§1)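 Human transcription factors carrying a GST fusion were produced in yeast, bound to glutathione beads, tagged with DNA barcodes and pooled together with a tag-only sample. Each pool was held with 200 nmole of a random double-stranded 16-mer DNA library in Tris/NaCl/DTT/glycerol buffer for 30 min at room temperature, then washed, crosslinked in 0.1% formaldehyde, proximity-ligated with BsaI/T4 ligase (1 h, 37 °C), PCR-amplified and sequenced on an Illumina NextSeq500. Binding signal is the read frequency of each hexamer for a given factor divided by its frequency in the tag-only sample.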

[2] = target: T2, ETV3L (Homo sapiens, UniProt Q6ZN32 1-361)
T2 sequence: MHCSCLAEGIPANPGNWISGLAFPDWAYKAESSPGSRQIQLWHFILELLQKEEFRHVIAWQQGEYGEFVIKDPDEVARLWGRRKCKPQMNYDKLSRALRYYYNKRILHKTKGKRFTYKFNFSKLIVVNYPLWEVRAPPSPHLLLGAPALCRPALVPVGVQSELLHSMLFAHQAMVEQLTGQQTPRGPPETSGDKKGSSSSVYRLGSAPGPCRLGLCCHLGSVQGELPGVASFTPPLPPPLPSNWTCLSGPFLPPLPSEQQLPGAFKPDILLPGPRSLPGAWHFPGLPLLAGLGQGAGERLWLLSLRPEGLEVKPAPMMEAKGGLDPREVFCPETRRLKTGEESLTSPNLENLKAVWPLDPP
Method in brief: as §1

[3] = target: T3, ETS2 (Homo sapiens, UniProt P15036 1-469)
T3 sequence: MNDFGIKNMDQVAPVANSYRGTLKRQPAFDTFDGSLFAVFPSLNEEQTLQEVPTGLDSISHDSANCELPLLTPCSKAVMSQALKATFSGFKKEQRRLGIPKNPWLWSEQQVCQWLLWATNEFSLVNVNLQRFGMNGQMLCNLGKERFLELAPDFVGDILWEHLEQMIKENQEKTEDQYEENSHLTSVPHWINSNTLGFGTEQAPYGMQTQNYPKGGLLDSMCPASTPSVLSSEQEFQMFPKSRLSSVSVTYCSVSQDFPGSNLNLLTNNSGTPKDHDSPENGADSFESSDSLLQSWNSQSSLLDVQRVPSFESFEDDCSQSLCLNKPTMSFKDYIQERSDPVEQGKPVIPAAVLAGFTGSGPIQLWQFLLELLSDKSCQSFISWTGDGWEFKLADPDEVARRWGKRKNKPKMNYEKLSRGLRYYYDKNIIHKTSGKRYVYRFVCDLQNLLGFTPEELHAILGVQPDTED
Method in brief: as §1

[4] = target: T4, SPDEF (Homo sapiens, UniProt O95238 1-335)
T4 sequence: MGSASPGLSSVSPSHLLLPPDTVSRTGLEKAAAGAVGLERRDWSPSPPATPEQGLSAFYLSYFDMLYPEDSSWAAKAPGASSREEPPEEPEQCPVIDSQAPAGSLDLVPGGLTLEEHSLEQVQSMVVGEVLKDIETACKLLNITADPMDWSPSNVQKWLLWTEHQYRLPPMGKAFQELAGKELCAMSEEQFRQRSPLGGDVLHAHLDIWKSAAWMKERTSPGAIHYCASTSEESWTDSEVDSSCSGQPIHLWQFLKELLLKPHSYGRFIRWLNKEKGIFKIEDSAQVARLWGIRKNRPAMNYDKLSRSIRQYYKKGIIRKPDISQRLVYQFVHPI
Method in brief: as §1

[5] = target: T5, ETV7 (Homo sapiens, UniProt Q9Y603 1-341)
T5 sequence: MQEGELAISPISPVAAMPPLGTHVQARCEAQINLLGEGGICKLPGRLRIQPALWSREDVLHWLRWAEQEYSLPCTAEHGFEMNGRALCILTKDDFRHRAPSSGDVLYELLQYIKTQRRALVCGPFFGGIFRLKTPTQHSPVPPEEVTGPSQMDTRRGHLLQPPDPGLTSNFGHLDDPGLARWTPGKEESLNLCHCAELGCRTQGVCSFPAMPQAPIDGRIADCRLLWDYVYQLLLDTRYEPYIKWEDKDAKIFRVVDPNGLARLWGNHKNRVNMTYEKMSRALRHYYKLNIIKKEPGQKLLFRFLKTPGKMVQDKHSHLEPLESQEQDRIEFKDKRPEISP
Method in brief: as §1

[6] = target: T6, ELF5 (Homo sapiens, UniProt Q9UKW6-2 1-255)
T6 sequence: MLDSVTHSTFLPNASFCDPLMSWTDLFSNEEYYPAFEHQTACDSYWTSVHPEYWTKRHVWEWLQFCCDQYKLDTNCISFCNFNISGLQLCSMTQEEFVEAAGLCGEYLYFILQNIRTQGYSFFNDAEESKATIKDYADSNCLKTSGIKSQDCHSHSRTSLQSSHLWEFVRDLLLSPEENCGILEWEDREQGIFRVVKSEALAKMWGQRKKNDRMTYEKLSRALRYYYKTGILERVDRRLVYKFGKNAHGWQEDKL
Method in brief: as §1

[7] = target: T7, ETV3 (Homo sapiens, UniProt P41162-2 1-143)
T7 sequence: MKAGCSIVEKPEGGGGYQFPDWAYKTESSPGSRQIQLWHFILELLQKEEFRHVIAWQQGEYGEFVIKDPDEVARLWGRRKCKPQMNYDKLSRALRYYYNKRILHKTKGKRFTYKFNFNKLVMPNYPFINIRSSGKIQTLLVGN
Method in brief: as §1

[8] = target: ETV6 (Homo sapiens, UniProt P41212 1-452)
ETV6, sequence (P41212 whole entry): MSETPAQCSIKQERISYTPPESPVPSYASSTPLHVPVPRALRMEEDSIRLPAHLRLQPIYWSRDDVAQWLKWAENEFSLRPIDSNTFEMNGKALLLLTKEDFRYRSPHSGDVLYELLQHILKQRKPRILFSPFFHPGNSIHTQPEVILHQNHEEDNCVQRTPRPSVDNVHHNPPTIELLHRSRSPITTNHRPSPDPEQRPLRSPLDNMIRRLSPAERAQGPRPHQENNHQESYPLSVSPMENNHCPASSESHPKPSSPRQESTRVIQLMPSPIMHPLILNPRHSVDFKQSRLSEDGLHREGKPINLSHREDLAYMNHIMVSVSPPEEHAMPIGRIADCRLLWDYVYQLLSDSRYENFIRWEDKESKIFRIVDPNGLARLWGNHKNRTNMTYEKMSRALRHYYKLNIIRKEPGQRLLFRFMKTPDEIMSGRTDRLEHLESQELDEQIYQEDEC
Method in brief: as §1

Row | Sequence | binding signal [1] | binding signal [2] | binding signal [3] | binding signal [4] | binding signal [5] | binding signal [6] | binding signal [7] | binding signal [8]
1 | CTGTTG | 1.17 fold enrichment (6-mer frequency, TF over GST control) | 1.07 fold enrichment (6-mer frequency, TF over GST control) | 1.21 fold enrichment (6-mer frequency, TF over GST control) | 1.12 fold enrichment (6-mer frequency, TF over GST control) | 1.05 fold enrichment (6-mer frequency, TF over GST control) | 1.09 fold enrichment (6-mer frequency, TF over GST control) | 1.21 fold enrichment (6-mer frequency, TF over GST control) | 1.08 fold enrichment (6-mer frequency, TF over GST control)
2 | AGAAAT | 1.13 fold enrichment (6-mer frequency, TF over GST control) | 1.17 fold enrichment (6-mer frequency, TF over GST control) | 1.21 fold enrichment (6-mer frequency, TF over GST control) | 1.03 fold enrichment (6-mer frequency, TF over GST control) | 1.21 fold enrichment (6-mer frequency, TF over GST control) | 1.15 fold enrichment (6-mer frequency, TF over GST control) | 1.09 fold enrichment (6-mer frequency, TF over GST control) | 1.18 fold enrichment (6-mer frequency, TF over GST control)
3 | TTAAGT | 1.12 fold enrichment (6-mer frequency, TF over GST control) | 1.15 fold enrichment (6-mer frequency, TF over GST control) | 1.16 fold enrichment (6-mer frequency, TF over GST control) | 1.31 fold enrichment (6-mer frequency, TF over GST control) | 1.19 fold enrichment (6-mer frequency, TF over GST control) | 1.12 fold enrichment (6-mer frequency, TF over GST control) | 1.12 fold enrichment (6-mer frequency, TF over GST control) | 1.19 fold enrichment (6-mer frequency, TF over GST control)
4 | TTACCG | 1.05 fold enrichment (6-mer frequency, TF over GST control) | 1.03 fold enrichment (6-mer frequency, TF over GST control) | 1.19 fold enrichment (6-mer frequency, TF over GST control) | 1.21 fold enrichment (6-mer frequency, TF over GST control) | 1.17 fold enrichment (6-mer frequency, TF over GST control) | 1.3 fold enrichment (6-mer frequency, TF over GST control) | 1.23 fold enrichment (6-mer frequency, TF over GST control) | 1.25 fold enrichment (6-mer frequency, TF over GST control)
5 | CGGTTC | 1.21 fold enrichment (6-mer frequency, TF over GST control) | 1.17 fold enrichment (6-mer frequency, TF over GST control) | 1.21 fold enrichment (6-mer frequency, TF over GST control) | 1.63 fold enrichment (6-mer frequency, TF over GST control) | 1.17 fold enrichment (6-mer frequency, TF over GST control) | 1.33 fold enrichment (6-mer frequency, TF over GST control) | 1.3 fold enrichment (6-mer frequency, TF over GST control) | 1.4 fold enrichment (6-mer frequency, TF over GST control)
6 | TGTGCC | 1.01 fold enrichment (6-mer frequency, TF over GST control) | 1.19 fold enrichment (6-mer frequency, TF over GST control) | 1.07 fold enrichment (6-mer frequency, TF over GST control) | 1.17 fold enrichment (6-mer frequency, TF over GST control) | 1.04 fold enrichment (6-mer frequency, TF over GST control) | 1.05 fold enrichment (6-mer frequency, TF over GST control) | 1.13 fold enrichment (6-mer frequency, TF over GST control) | 1.21 fold enrichment (6-mer frequency, TF over GST control)
7 | TTTCTT | 1.22 fold enrichment (6-mer frequency, TF over GST control) | 1.34 fold enrichment (6-mer frequency, TF over GST control) | 1.32 fold enrichment (6-mer frequency, TF over GST control) | 1.19 fold enrichment (6-mer frequency, TF over GST control) | 1.37 fold enrichment (6-mer frequency, TF over GST control) | 1.31 fold enrichment (6-mer frequency, TF over GST control) | 1.34 fold enrichment (6-mer frequency, TF over GST control) | 1.23 fold enrichment (6-mer frequency, TF over GST control)
8 | TTCGCA | 1.46 fold enrichment (6-mer frequency, TF over GST control) | 1.32 fold enrichment (6-mer frequency, TF over GST control) | 1.18 fold enrichment (6-mer frequency, TF over GST control) | 1.31 fold enrichment (6-mer frequency, TF over GST control) | 1.26 fold enrichment (6-mer frequency, TF over GST control) | 1.27 fold enrichment (6-mer frequency, TF over GST control) | 1.34 fold enrichment (6-mer frequency, TF over GST control) | 1.22 fold enrichment (6-mer frequency, TF over GST control)
